In all, about 52,000 compounds went through this assay and about 1,700 (3.3%) were called active. Only a selection was taken, and actives are over-represented in it overall. A number with no mark means an inactive call. Cut-off read from the data, not from the text of the source: active = survival mostly below about 52% (no sharp cut-off); inactive = mostly above about 56%.
system: Wild type; test: S. aureus survival, RN4220 and DeltatarO strains – OD600, teichoic acid synthesis inhibitors, primary screen (AID 463173); settings: S. aureus RN4220 wild type/DeltatarO growth, OD600, 18 h, stronger effect = lower value, screened at 18.75 µg/mL (by protocol)

Compound | survival
CCOc1ccc(NC(=O)N(Cc2cn(CC)c3ccccc23)C2CCCCCC2)cc1 | 0% (active)
Cc1cccc(C(=O)N2CCc3cc(CNC(=O)c4cc5ccccc5[nH]4)ccc32)c1 | 72%
CSc1ccccc1NC(=O)C1=CC(c2ccc3c(c2)OCO3)=NS(=O)(=O)N1C | 87%
COc1ccc2c(Sc3ccccc3)c(C(=O)NCc3cccc(OC)c3OC)[nH]c2c1 | 89%
CCCN(CCC)C(=O)CSc1nnc2cc(C)c3ccccc3n12 | 84%
Nc1c(-c2nc(-c3ccc4c(c3)OCO4)cs2)c2ccccn2c1C(=O)c1ccccc1 | 86%
Cc1nc(-c2ccccc2)sc1-c1ccc(SCC(=O)Nc2ccccc2)nn1 | 41%
NC(=O)c1c(NC(=O)c2noc3c2CCCC3)sc2c1CCCC2 | 73%
COc1ccc(-c2nc3ccccc3o2)cc1NC(=O)Cc1ccc(Cl)cc1 | 68%
Cc1nn(S(=O)(=O)c2ccc(F)cc2)c(C)c1S(=O)(=O)N1CCC(C)CC1 | -3% (active)
Cn1c(-c2ccc3c(c2)OCO3)cnc1NCc1cc(Cl)ccc1O | 112%
O=S(=O)(Nc1ccc(Br)cc1)c1ccc2nc(-c3ccccc3)[nH]c2c1 | -3% (active)
CC1CCN(CC2CCN(C(=O)NCc3ccc(F)cc3)CC2)CC1 | 78%
COC(=O)c1c(NC(=O)CCCOc2cccc(C)c2)sc2c1CCC(C)C2 (stereo not drawn) | 4% (active)
CCOc1ccc(C(=O)c2c(N)c(-c3nc(-c4ccc(OCC)cc4)cs3)c3ccccn23)cc1 | 103%
CCOC(=O)N1CCN(C(=O)CN(c2cccc(Cl)c2)S(=O)(=O)c2ccccc2)CC1 | 63%
CCOCCc1nn2c(=O)cc(COC(=O)C(CC)c3ccccc3)nc2s1 (stereo not drawn) | 14% (active)
CCCc1nc2sc3c(N4CCC(C)CC4)ncnc3c2c2c1CCCC2 | 75%
CCn1c(CNC(=O)c2ccc(OC)cc2)nnc1SCC(=O)Nc1ccc(C)cc1 | 125%
CN(CCCNC(=O)c1cc2c(Cl)nc3ccccc3c2s1)Cc1ccccc1 | 45%
Cc1nn(-c2ccccc2)c(OC(=O)C(C)C)c1Sc1ccc(Cl)cc1 | 39%
CCC(C)Cn1c(COc2ccc(OC)cc2)nc2ccccc21 (stereo not drawn) | -1% (active)

Compound | survival
O=C(COCc1cc(-c2ccc(F)cc2)on1)Nc1cccc(C(F)(F)F)c1 | 77%
CCOc1ccc(NC(=O)CCCc2nc(-c3cccc(OC)c3)no2)cc1 | 87%
Cc1ccccc1C(=O)Nc1sc2c(c1C(=O)NCc1ccco1)CCC(C(C)(C)C)C2 (stereo not drawn) | 88%
COC(=O)c1c(NC(=O)COc2cc(C)c(Cl)c(C)c2)sc2c1CCCC2 | 140%
COc1ccc(NC(=O)c2nc(S(=O)(=O)Cc3ccc(C)cc3)ncc2Cl)cc1 | 81%
O=c1oc2ccc(Br)cc2cc1-c1nc(-c2ccccc2)no1 | 66%
COc1ccc(-c2nc3nc(C)cc(N4CCN(c5cccc(C(F)(F)F)c5)CC4)n3n2)cc1 | 88%
O=C(Cn1cc(S(=O)(=O)c2ccccc2)c(=O)c2cc3c(cc21)OCO3)Nc1ccc(Cl)cc1 | 65%
CCOc1ccc(NC(=O)c2cc3c(s2)-c2ccccc2OC3)cc1 | 100%
CCCCN(CCCC)C(=O)c1cc2c(=O)n3cccc(C)c3nc2s1 | -2% (active)
Cc1ccc(S(=O)(=O)c2nc(-c3cccc(C)c3)oc2N2CCN(c3ccccc3)CC2)cc1 | 117%
Cc1ccc(CNC(=O)CCCCCn2c(=O)[nH]c3ccccc3c2=O)cc1 | 146%
CCCCCOc1ccc(/C=C/C(=O)Nc2sc(C)c(C)c2C(=O)OCC)cc1OC | 132%
CCOc1ccc(-n2c(SC(C)C(=O)OC)nc3c([nH]c4ccccc43)c2=O)cc1 (stereo not drawn) | -2% (active)
COCCNC(=O)c1cnn(-c2cccc(C)c2)c1-n1cccc1 | 99%
COc1cc(C2C(=O)N(C3CCCCC3)CC(=O)N2CCc2ccccc2)ccc1OC(C)C (stereo not drawn) | 89%
COc1ccc(NC(=O)CCc2c(C)nc3c(-c4ccc(F)cc4)c(C)nn3c2C)c(OC)c1 | 78%
CCN1C(=O)C(O)(C(C)C(=O)c2ccccc2)c2ccccc21 (stereo not drawn) | 111%
CCN(CC)CCCNC(=O)c1c(C)oc2ncn(CC(C)C)c(=O)c12 | 81%
CCOCCCn1c(=N)c(S(=O)(=O)c2ccc(C)cc2)cc2c(=O)n3cccc(C)c3nc21 | 77%
Cn1cc(S(=O)(=O)N2CCCCC2)cc1C(=O)N1CCN(c2ccc(F)cc2)CC1 | 65%
COc1ccc(CNS(=O)(=O)c2cc3c(cc2C)n(C)c(=O)c(=O)n3C)cc1 | 77%

Compound | survival
CCOC(=O)c1ccc(N2C(=O)c3n[nH]c(C)c3C2c2cccc(Br)c2)cc1 (stereo not drawn) | 3% (active)
Cc1nc(C)c(C(=O)N/N=C/c2ccc(O)cc2O)cc1C(=O)N/N=C/c1ccc(O)cc1O | 108%
O=C(Nc1nnc(S(=O)(=O)N2CCCc3ccccc32)s1)c1ccc(Cl)cc1 | 19%
Cc1c(Cl)cccc1NC(=O)CSc1nc(=O)n(Cc2ccco2)c2c1CCC2 | 120%
Fc1ccc(C(Nc2ccccc2Cl)c2nnc(-c3ccccc3Cl)o2)cc1 (stereo not drawn) | 89%
COc1cc(OC)c(NC(=O)Cn2cnc3nc4c(cc3c2=O)CCCC4)cc1Cl | -6% (active)
Cc1ccc(NCc2nc3ccccc3n2CCOc2ccccc2)cc1 | -20% (active)
CCOc1ccc(-c2c(C)nn3c(C)c(C(=O)NCCc4ccccc4)cnc23)cc1OCC | 53%
CN(C(=O)C1=CC(c2ccc3c(c2)OCO3)=NS(=O)(=O)N1C)c1ccccc1 | 89%
Cc1cn2c(=O)cc(COC(=O)c3ccc(NC(=O)COc4ccccc4F)cc3)nc2s1 | 85%
COc1ccc(C(CC(=O)Nc2ccc(C)c(C)c2)N2Cc3ccccc3C2=O)cc1OC (stereo not drawn) | 66%
Cc1cccc(/C=N/NC(=O)c2ccccn2)c1O | 18%
O=C1CCCc2c1cc(C(=O)Nc1ccc(Cl)cn1)c(=O)n2-c1ccccc1 | 110%
COc1ccc(CCNC(=O)c2c[nH]n3c(=O)c(Cc4ccccc4Cl)c(C)nc23)cc1OC | 0% (active)
O=C(CSCc1ccccc1Cl)NCc1ccc(Cl)c(Cl)c1 | 148%
Cc1ccc(C(CC(=O)NCC2(c3ccccc3)CCCC2)c2ccccc2)c(O)c1 (stereo not drawn) | 36%
COc1ccc(-n2c(SC)nc3sc4c(c3c2=O)CCN(C(C)=O)C4)cc1 | 126%
Cc1nc(-c2ccc(C)c(S(=O)(=O)N3CCC(C(=O)Nc4ccc(Cl)cc4)CC3)c2)no1 | 121%
N#Cc1ccccc1NC(=O)C(=O)NCC(c1cccnc1)N1CCN(c2ccccc2)CC1 (stereo not drawn) | 99%
Cc1ccc(C(=O)n2nc(C)c(S(=O)(=O)N3CCOCC3)c2C)cc1 | 85%
Cc1ccc(OCCn2c(COc3ccc(Cl)cc3)nc3ccccc32)cc1 | 74%
Cc1ccc2sc(N(Cc3cccnc3)C(=O)CCOc3ccccc3)nc2c1C | 63%

Compound | survival
Cc1coc2c(C)c3oc(=O)c(CCC(=O)NCCc4ccccc4)c(C)c3cc12 | 84%
O=C1N(Cc2ccccc2)c2ccccc2C1(O)c1c[nH]c2ccccc12 (stereo not drawn) | 67%
CCc1nc2c(cnn2-c2ccc(Cl)cc2)c(=O)n1-c1ccc(OC)c(Cl)c1 | 78%
c1ccc(OCCn2c(COc3ccccc3)nc3ccccc32)cc1 | -15% (active)
Cc1ccc(N2CCN(C(=O)C3CCN(c4ncnc5c4nc4n5CCCCC4)CC3)CC2)c(C)c1 | 55%
Cc1ccc(C(=O)N2CCN(c3ccccc3)CC2)cc1 | 112%
Cc1ccccc1-c1ncnn1-c1sc2c(c1C#N)CCCCC2 | 65%
CCOC(=O)C1CCCN(S(=O)(=O)c2ccc3[nH]c(=O)oc3c2)C1 (stereo not drawn) | 88%
Cc1oc2ccc(O)c(CN3CCN(C)CC3)c2c1C(=O)Nc1cccc(C(F)(F)F)c1 | 92%
CCN1CCC(N(Cc2cccc(OC)c2)C(=O)Nc2cccc(C(F)(F)F)c2)CC1 | 66%
CCOc1ccc(CCNC(=O)Cn2nc(C)c3c(C)n(-c4ccccc4)nc3c2=O)cc1OCC | 19%
CCN(CC)CCNC(=O)c1ccc2c(c1)sc1nc(-c3ccc(F)cc3)cn12 | 27%
COc1cc(C(=O)OCc2cc(=O)n3nc(C(C)C)sc3n2)cc(OC)c1OC | 78%
Cc1cccc2c1N(Cc1ccccc1OCCC(C)C)C(=O)C2=O | 25% (active)
COc1ccc(-c2nc(CSCC(=O)N3CCN(c4cccc(C)c4C)CC3)c(C)o2)cc1OC | 22%
CCOc1cc(-c2nc(-c3ccc(-c4ccccc4)nc3OCC)no2)cc(OCC)c1OCC | 60%
CNC(=O)C1CCC(Cn2c(=O)[nH]c3ccsc3c2=O)CC1 (stereo not drawn) | 80%
Cc1cc(Sc2ccc(Cl)cc2)nc2ccccc12 | 50%
COC(=O)C1=C(c2ccccc2)c2ccccc2S(=O)(=O)N1CC(=O)Nc1ccc(OC)cc1OC | 154%
CN(C)CCN(Cc1ccccc1)S(=O)(=O)c1ccc2[nH]c(=O)ccc2c1 | 76%
COc1ccc2c(c1)c1c(c(=O)n(CCc3ccccc3)c(=O)n1Cc1ccc(F)cc1)n2C | 1% (active)
COc1cccc(C(=O)Nc2nc3nc(C)c(Cc4ccccc4)c(=O)n3[nH]2)c1 | 105%

Source: PubChem BioAssay AID463173 (ICCB-Longwood Screening Facility, Harvard Medical School, 2010)
